Experimental data taken from PubChem BioAssay AID720597 (Broad Institute, 2013).
Results with a measured potency or affinity are listed apart.

Target: NAD-dependent protein deacylase sirtuin-5, mitochondrial (Homo sapiens) (UniProt Q9NXA8)
Assay: SIRT5 deacylase inhibitors, dose response, biochemical, fluorescence imaging, cherry-pick, set 6 (AID 720597);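 further: lower AMC signal can also come from blocking the trypsin step; 0% = median of neutral control wells and -100% = median of positive control wells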
Conditions: Purified SirT5, succinyl-peptide-AMC/trypsin fluorescence; series mostly up to 15 µM; activity change, negative = inhibition: at the top concentration;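 active means fitted half-maximal dose no more than twice the top valid tested dose, for compounds that lower signal; inconclusive means fit invalid, or curve flat with activity between -70 and -30; inactive means potency past limit, curve flat within ±30, or signal increasing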

NAD-dependent protein deacylase sirtuin-5, mitochondrial (Homo sapiens), sequence (Q9NXA8 whole entry, looked up): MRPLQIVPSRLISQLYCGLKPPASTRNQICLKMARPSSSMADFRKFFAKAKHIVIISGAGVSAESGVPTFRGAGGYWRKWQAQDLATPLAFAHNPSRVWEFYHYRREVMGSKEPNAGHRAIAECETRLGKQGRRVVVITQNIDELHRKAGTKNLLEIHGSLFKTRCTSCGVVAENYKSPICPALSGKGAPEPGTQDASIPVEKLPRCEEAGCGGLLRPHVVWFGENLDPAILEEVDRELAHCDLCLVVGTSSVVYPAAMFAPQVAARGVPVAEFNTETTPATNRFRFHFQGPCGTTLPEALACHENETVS

Activity change, negative = inhibition, inactive:
CCCC(=O)Nc1ccc2c(c1)OC[C@@H](C)N(Cc1ccccc1)C[C@H](C)[C@@H](OC)CN(C)C2=O -11.1%
O=C(NCC[C@@H]1CC[C@H](NC(=O)C2CC2)[C@@H](CO)O1)c1cc(Cl)cc(Cl)c1 -6.62%
O=C(NCC[C@H]1CC[C@@H](NS(=O)(=O)c2cccc(F)c2)[C@@H](CO)O1)C1CCOCC1 6.94%
CCN1[C@H](C(=O)NCc2ccccc2)[C@@H](CO)[C@@H]2Cn3c(ccc(-c4ccncc4)c3=O)[C@@H]21 -21.2%
CNC[C@@H]1Oc2ccc(NC(=O)Nc3ccc(F)cc3)cc2CC(=O)N([C@@H](C)CO)C[C@@H]1C 12.6%
Cc1ccc(S(=O)(=O)Nc2ccc3c(c2)CC(=O)N([C@@H](C)CO)C[C@H](C)[C@@H](CN(C)Cc2ccc(-c4ccccc4)cc2)O3)cc1 33.9%
COc1ccc([Si](C)(C)[C@@H]2[C@@H](CCO)O[C@]3(C(=O)N(Cc4cccc(NC(C)=O)c4)c4ccccc43)[C@H]2C)cc1 -7.91%
COc1ccc(CN(C)C[C@H]2Oc3c(NS(=O)(=O)c4ccccc4)cccc3C(=O)N([C@@H](C)CO)C[C@H]2C)cc1 -24.4%
C[C@@H]1CN([C@H](C)CO)C(=O)c2c(c3ccccc3n2C)-c2ccccc2CO[C@@H]1CN(C)S(=O)(=O)c1ccc(C(F)(F)F)cc1 5.77%
C[C@H]1CN([C@@H](C)CO)C(=O)Cc2cc(NC(=O)Nc3ccc(F)cc3)ccc2O[C@@H]1CN(C)C -9.38%
O=C(C[C@H]1C[C@@H]2c3cc(NC(=O)Nc4ccc(C(F)(F)F)cc4)ccc3O[C@@H]2[C@@H](CO)O1)NCc1ccc2c(c1)OCO2 -19.6%
COCCNC(=O)c1cc2c(c(-c3cccc(-c4cccc(F)c4)c3)n1)[C@@H](CCO)N([S@](=O)C(C)(C)C)C2 -11.9% [at 13.5 µM]
CC(C)CC#Cc1ccc2c(c1)O[C@@H](CN(C)C(=O)c1cccc(F)c1)[C@H](C)CN([C@@H](C)CO)S2(=O)=O -9.35%
Cc1noc(C)c1S(=O)(=O)N(C)C[C@@H]1Oc2ccc(NC(=O)Cn3cnnn3)cc2C(=O)N([C@@H](C)CO)C[C@@H]1C -12.8%
CCCC#Cc1ccc([C@@H]2[C@@H](CO)N3CCCCN(S(=O)(=O)Cc4ccccc4)C[C@H]23)cc1 35.3%
CO[C@H](CN(C)Cc1nccs1)[C@@H](C)CN([C@@H](C)CO)S(=O)(=O)c1ccc(C)cc1 -8.22%
CS(=O)(=O)Nc1ccc2c(c1)[C@H]1C[C@@H](CC(=O)NCCc3ccccc3)O[C@@H](CO)[C@H]1O2 -16.6%
C[C@@H]1CN([C@H](C)CO)C(=O)c2cccc(NC(=O)c3nc4ccccc4s3)c2O[C@@H]1CN(C)C(=O)NC1CCCCC1 -1.95%
CN1c2ccc(-c3ccc(F)cc3)cc2[C@@H]2[C@@H](CCN2C(=O)c2ccncc2)[C@@H]1CO -11.8%
C[C@H](CO)N1C[C@H](C)[C@H](CN(C)S(C)(=O)=O)Oc2c(NC(=O)c3ccncc3)cccc2C1=O -0.231%
OC[C@@H]1[C@H](c2ccccc2)C2(CN(Cc3nccs3)C2)N1Cc1cccnc1 30.3%
COc1ccc(S(=O)(=O)Nc2ccc3c(c2)C(=O)N([C@H](C)CO)C[C@@H](C)[C@@H](CN(C)Cc2ccc(C(F)(F)F)cc2)OCCCC[C@H](C)O3)cc1 -3.42%
COc1ccc(C#Cc2ccc([C@H]3[C@H](CO)N4C(=O)CN(C(=O)c5cccnc5)C[C@@H]34)cc2)cc1 -11.8%
CC(=O)N(Cc1cccc(F)c1)C[C@H]1[C@@H](c2ccccc2)[C@@H](CO)N1C(C)=O -14.4%
COc1ccccc1NC(=O)N[C@@H]1CC[C@H](CCNS(=O)(=O)c2ccc(Cl)cc2)O[C@@H]1CO -15.1%
C[C@H]1CN([C@@H](C)CO)S(=O)(=O)c2ccc(/C=C/c3ccccc3)cc2O[C@@H]1CN(C)C(=O)Nc1ccc(F)cc1 -2.4%
C[C@@H]1CN([C@@H](C)CO)S(=O)(=O)c2ccc(C#Cc3ccccc3)cc2O[C@H]1CN(C)C(=O)C1CC1 5.11%
O=C(c1ccc2c(c1)OCO2)N1CC(=O)N2[C@H](CO)[C@H](c3ccc(C#CCC4CCCC4)cc3)[C@@H]2C1 -21.9% [at 16 µM]
Cc1ccc(S(=O)(=O)N[C@@H]2C=C[C@H](CC(=O)N3CCN(c4ccccc4)CC3)O[C@@H]2CO)cc1 1.72%
C[C@@H]1CCCCO[C@H](CN(C)C(=O)Nc2ccc(F)cc2)[C@@H](C)CN([C@H](C)CO)C(=O)c2cc(NC(=O)Nc3ccc(F)cc3)ccc2O1 21%
